Reference: paper PMC11006913
Substitutions are numbered along the chain they refer to.

What was measured:
Assay in all cases: PBM; 200 nM protein, PBS
Conditions in all cases: dsDNA, one strand shown
[1] = target: T1, PAX4 (Homo sapiens, UniProt O43316 9-242, R200K)
T1 sequence: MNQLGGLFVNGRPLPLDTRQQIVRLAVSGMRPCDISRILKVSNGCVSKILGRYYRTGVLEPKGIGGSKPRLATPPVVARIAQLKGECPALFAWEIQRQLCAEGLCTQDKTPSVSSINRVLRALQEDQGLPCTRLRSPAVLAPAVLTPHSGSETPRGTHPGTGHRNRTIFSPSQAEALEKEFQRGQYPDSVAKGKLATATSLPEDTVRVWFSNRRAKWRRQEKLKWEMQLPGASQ

[2] = target: T2, PAX4 (Homo sapiens, UniProt O43316 9-242)
T2 sequence: T1 sequence with K192R

[3] = target: T3, PAX4 (Homo sapiens, UniProt O43316 9-242, R200Q)
T3 sequence: T1 sequence with K192Q

[4] = target: T4, PAX4 (Homo sapiens, UniProt O43316 9-242, F177V)
T4 sequence: T1 sequence with F169V, K192R

[5] = target: T5, PAX4 (Homo sapiens, UniProt O43316 9-242, F177Y)
T5 sequence: T1 sequence with F169Y, K192R

[6] = target: PROP1 (Homo sapiens, UniProt O75360 56-141)
[7] = target: PROP1 (Homo sapiens, UniProt O75360 56-141, R99H)
[8] = target: PROP1 (Homo sapiens, UniProt O75360 56-141, F88S)
[9] = target: T6, PAX4 (Homo sapiens, UniProt O43316 9-242, R227W)
T6 sequence: T1 sequence with K192R, R219W

[10] = target: VAX1 (Homo sapiens, UniProt Q5SQQ9 86-172)
[11] = target: VAX1 (Homo sapiens, UniProt Q5SQQ9 86-172, T142I)
[12] = target: VAX1 (Homo sapiens, UniProt Q5SQQ9 86-172, K157R)
[13] = target: HOXA2 (Homo sapiens, UniProt O43364 129-215, R185T)
[14] = target: HOXA2 (Homo sapiens, UniProt O43364 129-215, R185K)
[15] = target: HOXA2 (Homo sapiens, UniProt O43364 129-215, Y150S)
[16] = target: PRRX1 (Homo sapiens, UniProt P54821 80-166)
[17] = target: HOXA2 (Homo sapiens, UniProt O43364 129-215)
[18] = target: HOXB6 (Homo sapiens, UniProt P17509 132-218)
[19] = target: ALX3 (Homo sapiens, UniProt O95076 139-225, N203Q)
[20] = target: ALX3 (Homo sapiens, UniProt O95076 139-225, N203S)
[21] = target: NKX3-2 (Homo sapiens, UniProt P78367 192-278, P234S)
[22] = target: NKX3-2 (Homo sapiens, UniProt P78367 192-278)
[23] = target: PRRX1 (Homo sapiens, UniProt P54821 80-166, F113S)
[24] = target: HOXD13 (Homo sapiens, UniProt P35453 263-343, T313R)
[25] = target: HOXD13 (Homo sapiens, UniProt P35453 263-343)
[26] = target: HOXD13 (Homo sapiens, UniProt P35453 263-343, T313A)
Sequence of HOXD13 (Homo sapiens, UniProt P35453 263-343, T313A) (P35453 263-343 T313A): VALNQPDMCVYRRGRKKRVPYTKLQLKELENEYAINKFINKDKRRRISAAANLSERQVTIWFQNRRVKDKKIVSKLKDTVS

Sequence of PROP1 (Homo sapiens, UniProt O75360 56-141, F88S) (O75360 56-141 F88S): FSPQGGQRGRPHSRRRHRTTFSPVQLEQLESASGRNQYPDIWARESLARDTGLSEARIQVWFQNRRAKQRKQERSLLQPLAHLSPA
Sequence of PROP1 (Homo sapiens, UniProt O75360 56-141) (O75360 56-141): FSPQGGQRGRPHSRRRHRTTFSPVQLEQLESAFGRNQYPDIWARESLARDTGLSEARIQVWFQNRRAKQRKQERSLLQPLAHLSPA
Sequence of PROP1 (Homo sapiens, UniProt O75360 56-141, R99H) (O75360 56-141 R99H): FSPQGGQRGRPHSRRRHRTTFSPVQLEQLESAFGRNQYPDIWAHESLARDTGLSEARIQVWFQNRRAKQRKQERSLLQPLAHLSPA
Sequence of PRRX1 (Homo sapiens, UniProt P54821 80-166) (P54821 80-166): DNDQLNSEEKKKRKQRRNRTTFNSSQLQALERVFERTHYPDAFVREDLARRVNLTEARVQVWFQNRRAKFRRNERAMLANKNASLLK
Sequence of HOXA2 (Homo sapiens, UniProt O43364 129-215, R185T) (O43364 129-215 R185T): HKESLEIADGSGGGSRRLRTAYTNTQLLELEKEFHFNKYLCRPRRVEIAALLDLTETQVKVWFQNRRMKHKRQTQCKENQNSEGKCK
Sequence of NKX3-2 (Homo sapiens, UniProt P78367 192-278, P234S) (P78367 192-278 P234S): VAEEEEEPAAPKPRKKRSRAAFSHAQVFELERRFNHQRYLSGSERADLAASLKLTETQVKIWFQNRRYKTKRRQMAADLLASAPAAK
Sequence of HOXA2 (Homo sapiens, UniProt O43364 129-215) (O43364 129-215): as the sequence (O43364 129-215 R185T) above, with T57R counted along it
Sequence of HOXA2 (Homo sapiens, UniProt O43364 129-215, R185K) (O43364 129-215 R185K): as the sequence (O43364 129-215 R185T) above, with T57K counted along it
Sequence of NKX3-2 (Homo sapiens, UniProt P78367 192-278) (P78367 192-278): as the sequence (P78367 192-278 P234S) above, with S43P counted along it
Sequence of HOXA2 (Homo sapiens, UniProt O43364 129-215, Y150S) (O43364 129-215 Y150S): as the sequence (O43364 129-215 R185T) above, with Y22S, T57R counted along it
Sequence of HOXB6 (P17509 132-218): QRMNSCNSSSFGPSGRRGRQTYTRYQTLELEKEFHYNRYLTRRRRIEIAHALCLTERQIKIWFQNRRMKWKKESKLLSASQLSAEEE
Sequence of HOXD13 (Homo sapiens, UniProt P35453 263-343, T313R) (P35453 263-343 T313R): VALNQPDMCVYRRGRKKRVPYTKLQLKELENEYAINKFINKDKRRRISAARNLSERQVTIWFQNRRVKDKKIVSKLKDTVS
Sequence of VAX1 (Homo sapiens, UniProt Q5SQQ9 86-172, K157R) (Q5SQQ9 86-172 K157R): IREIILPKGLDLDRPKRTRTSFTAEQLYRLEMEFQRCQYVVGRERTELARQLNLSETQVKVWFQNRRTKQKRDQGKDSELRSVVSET
Sequence of PRRX1 (Homo sapiens, UniProt P54821 80-166, F113S) (P54821 80-166 F113S): as the sequence (P54821 80-166) above, with F34S counted along it
Sequence of ALX3 (Homo sapiens, UniProt O95076 139-225, N203Q) (O95076 139-225 N203Q): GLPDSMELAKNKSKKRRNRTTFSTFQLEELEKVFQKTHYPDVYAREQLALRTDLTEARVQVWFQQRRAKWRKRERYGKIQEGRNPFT
Sequence of VAX1 (Homo sapiens, UniProt Q5SQQ9 86-172, T142I) (Q5SQQ9 86-172 T142I): as the sequence (Q5SQQ9 86-172 K157R) above, with T57I, R72K counted along it
Sequence of HOXD13 (Homo sapiens, UniProt P35453 263-343) (P35453 263-343): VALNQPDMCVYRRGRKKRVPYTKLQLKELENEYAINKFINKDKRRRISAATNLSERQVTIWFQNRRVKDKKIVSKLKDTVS
Sequence of ALX3 (Homo sapiens, UniProt O95076 139-225, N203S) (O95076 139-225 N203S): as the sequence (O95076 139-225 N203Q) above, with Q65S counted along it
Sequence of VAX1 (Homo sapiens, UniProt Q5SQQ9 86-172) (Q5SQQ9 86-172): as the sequence (Q5SQQ9 86-172 K157R) above, with R72K counted along it

## CACCGGCC
[1]
  binding signal: 9.22 upbm affinity estimate (log intensity, higher = more binding, comparable within an allelic series)
[2]
  binding signal: 9.3 upbm affinity estimate (log intensity, higher = more binding, comparable within an allelic series)
[3]
  binding signal: 9.31 upbm affinity estimate (log intensity, higher = more binding, comparable within an allelic series)
[4]
  binding signal: 9.16 upbm affinity estimate (log intensity, higher = more binding, comparable within an allelic series)
[5]
  binding signal: 9.17 upbm affinity estimate (log intensity, higher = more binding, comparable within an allelic series)
[6]
  binding signal: 6.75 upbm affinity estimate (log intensity, higher = more binding, comparable within an allelic series)
[7]
  binding signal: 6.63 upbm affinity estimate (log intensity, higher = more binding, comparable within an allelic series)
[8]
  binding signal: 6.3 upbm affinity estimate (log intensity, higher = more binding, comparable within an allelic series)
[9]
  binding signal: 9.27 upbm affinity estimate (log intensity, higher = more binding, comparable within an allelic series)

## GATATTAA
[1]
  binding signal: 11.2 upbm affinity estimate (log intensity, higher = more binding, comparable within an allelic series)
[2]
  binding signal: 11.5 upbm affinity estimate (log intensity, higher = more binding, comparable within an allelic series)
[3]
  binding signal: 11.2 upbm affinity estimate (log intensity, higher = more binding, comparable within an allelic series)
[4]
  binding signal: 10.3 upbm affinity estimate (log intensity, higher = more binding, comparable within an allelic series)
[5]
  binding signal: 10.5 upbm affinity estimate (log intensity, higher = more binding, comparable within an allelic series)
[9]
  binding signal: 10.6 upbm affinity estimate (log intensity, higher = more binding, comparable within an allelic series)

## GCCGGGAC
[1]
  binding signal: 9.33 upbm affinity estimate (log intensity, higher = more binding, comparable within an allelic series)
[2]
  binding signal: 9.39 upbm affinity estimate (log intensity, higher = more binding, comparable within an allelic series)
[3]
  binding signal: 9.37 upbm affinity estimate (log intensity, higher = more binding, comparable within an allelic series)
[4]
  binding signal: 9.2 upbm affinity estimate (log intensity, higher = more binding, comparable within an allelic series)
[5]
  binding signal: 9.2 upbm affinity estimate (log intensity, higher = more binding, comparable within an allelic series)
[6]
  binding signal: 7.02 upbm affinity estimate (log intensity, higher = more binding, comparable within an allelic series)
[7]
  binding signal: 6.96 upbm affinity estimate (log intensity, higher = more binding, comparable within an allelic series)
[8]
  binding signal: 6.46 upbm affinity estimate (log intensity, higher = more binding, comparable within an allelic series)
[9]
  binding signal: 9.24 upbm affinity estimate (log intensity, higher = more binding, comparable within an allelic series)

## GAAGCTTC
[1]
  binding signal: 9.21 upbm affinity estimate (log intensity, higher = more binding, comparable within an allelic series)
[2]
  binding signal: 9.26 upbm affinity estimate (log intensity, higher = more binding, comparable within an allelic series)
[3]
  binding signal: 9.45 upbm affinity estimate (log intensity, higher = more binding, comparable within an allelic series)
[4]
  binding signal: 9.5 upbm affinity estimate (log intensity, higher = more binding, comparable within an allelic series)
[5]
  binding signal: 9.42 upbm affinity estimate (log intensity, higher = more binding, comparable within an allelic series)
[10]
  binding signal: 6.86 upbm affinity estimate (log intensity, higher = more binding, comparable within an allelic series)
[11]
  binding signal: 7.04 upbm affinity estimate (log intensity, higher = more binding, comparable within an allelic series)
[9]
  binding signal: 9.35 upbm affinity estimate (log intensity, higher = more binding, comparable within an allelic series)
[12]
  binding signal: 6.85 upbm affinity estimate (log intensity, higher = more binding, comparable within an allelic series)

## CGAATTAG
[1]
  binding signal: 11.9 upbm affinity estimate (log intensity, higher = more binding, comparable within an allelic series)
[2]
  binding signal: 12.5 upbm affinity estimate (log intensity, higher = more binding, comparable within an allelic series)
[3]
  binding signal: 12 upbm affinity estimate (log intensity, higher = more binding, comparable within an allelic series)
[4]
  binding signal: 10.3 upbm affinity estimate (log intensity, higher = more binding, comparable within an allelic series)
[5]
  binding signal: 11.1 upbm affinity estimate (log intensity, higher = more binding, comparable within an allelic series)
[9]
  binding signal: 10.9 upbm affinity estimate (log intensity, higher = more binding, comparable within an allelic series)

## CCGCGACC
[1]
  binding signal: 9.37 upbm affinity estimate (log intensity, higher = more binding, comparable within an allelic series)
[2]
  binding signal: 9.36 upbm affinity estimate (log intensity, higher = more binding, comparable within an allelic series)
[3]
  binding signal: 9.36 upbm affinity estimate (log intensity, higher = more binding, comparable within an allelic series)
[4]
  binding signal: 9.17 upbm affinity estimate (log intensity, higher = more binding, comparable within an allelic series)
[5]
  binding signal: 9.23 upbm affinity estimate (log intensity, higher = more binding, comparable within an allelic series)
[9]
  binding signal: 9.24 upbm affinity estimate (log intensity, higher = more binding, comparable within an allelic series)

## AGCCTGAG
[13]
  binding signal: 7.3 upbm affinity estimate (log intensity, higher = more binding, comparable within an allelic series)
[14]
  binding signal: 10.4 upbm affinity estimate (log intensity, higher = more binding, comparable within an allelic series)
[6]
  binding signal: 6.61 upbm affinity estimate (log intensity, higher = more binding, comparable within an allelic series)
[7]
  binding signal: 6.62 upbm affinity estimate (log intensity, higher = more binding, comparable within an allelic series)
[8]
  binding signal: 6.73 upbm affinity estimate (log intensity, higher = more binding, comparable within an allelic series)
[15]
  binding signal: 10.5 upbm affinity estimate (log intensity, higher = more binding, comparable within an allelic series)
[16]
  binding signal: 9.12 upbm affinity estimate (log intensity, higher = more binding, comparable within an allelic series)
[17]
  binding signal: 7.33 upbm affinity estimate (log intensity, higher = more binding, comparable within an allelic series)
[18]
  binding signal: 8.88 upbm affinity estimate (log intensity, higher = more binding, comparable within an allelic series)

## ATAATTTA
[19]
  binding signal: 8.61 upbm affinity estimate (log intensity, higher = more binding, comparable within an allelic series)
[20]
  binding signal: 8.73 upbm affinity estimate (log intensity, higher = more binding, comparable within an allelic series)
[16]
  binding signal: 13.2 upbm affinity estimate (log intensity, higher = more binding, comparable within an allelic series)

## GGGCGCGA
[21]
  binding signal: 10.6 upbm affinity estimate (log intensity, higher = more binding, comparable within an allelic series)
[22]
  binding signal: 10.6 upbm affinity estimate (log intensity, higher = more binding, comparable within an allelic series)

## GCTCGGCC
[23]
  binding signal: 9.12 upbm affinity estimate (log intensity, higher = more binding, comparable within an allelic series)
[13]
  binding signal: 7.15 upbm affinity estimate (log intensity, higher = more binding, comparable within an allelic series)
[24]
  binding signal: 9.46 upbm affinity estimate (log intensity, higher = more binding, comparable within an allelic series)
[14]
  binding signal: 10.3 upbm affinity estimate (log intensity, higher = more binding, comparable within an allelic series)
[25]
  binding signal: 9.56 upbm affinity estimate (log intensity, higher = more binding, comparable within an allelic series)
[26]
  binding signal: 9.62 upbm affinity estimate (log intensity, higher = more binding, comparable within an allelic series)
[15]
  binding signal: 10.3 upbm affinity estimate (log intensity, higher = more binding, comparable within an allelic series)
[21]
  binding signal: 10.3 upbm affinity estimate (log intensity, higher = more binding, comparable within an allelic series)
[16]
  binding signal: 9.13 upbm affinity estimate (log intensity, higher = more binding, comparable within an allelic series)
[17]
  binding signal: 6.97 upbm affinity estimate (log intensity, higher = more binding, comparable within an allelic series)
[22]
  binding signal: 10.3 upbm affinity estimate (log intensity, higher = more binding, comparable within an allelic series)
